Assay outcomes from PubChem BioAssay.
An excerpt weighted towards active compounds, which were near 10% of everything screened.
NIH3T3 tox = NIH 3T3 cell cytotoxicity. Potency, µM (highest dose often 96.7 µM), without a hit: at the top dose activity change, negative = cytotoxicity, actives largely listed as inhibitors. AID 1345082. NIH 3T3 viability, CellTiter-Glo ATP luminescence, 48-72 h. 4.3% of 94,000 active; note: % is set by controls: 0 for no effect and ±100 for the full control effect; nearly all actives have a fitted effect of over 55% in size
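Cells were seeded at 400 per well, treated with pin-transferred compound, and kept 48 or 72 hr at 37 °C before CellTiter-Glo addition and luminescence imaging of cellular ATP.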
NPR1 antag = human Npr1 receptor antagonism | P16066 | HEK293 hNpr1 GloSensor cGMP, ANP-stimulated luminescence | Potency, µM (highest dose often 46.3 µM), for inactives: at the top dose activity change, negative = inhibition, hits mostly inhibitors | 1.6% of 76,000 active | AID 1347048; calls by dose curve; note: % is set by controls: 0 for no effect and ±100 for the full control effect; nearly all actives have a fitted effect of over 60% in size
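Compound pre-incubated 30 min at room temperature on GloSensor-loaded HEK293 cells stably carrying hNpr1 and the pGS-40F cGMP biosensor. Stimulation uses hNppA at 0.1 nM final; luminescence is taken at baseline and 20 min post-agonist.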
HEK cytotox = kills HEK 293 cells; 6.6% of 94,000 active; HEK 293 viability, ATP luminescence (CellTiter-Glo), 48-72 h; Potency, µM (highest dose often 115 µM), without a hit: at the top dose activity change, negative = cytotoxicity, most hits filed as inhibitors; AID 1345083; note: % is set by controls: 0 for no effect and ±100 for the full control effect; nearly all actives have a fitted effect of over 60% in size
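250 HEK 293 cells/well; compound by pintool; incubated 48 or 72 hr at 37 degree Celsius; CellTiter-Glo added, 10 min RT, luminescence imaged.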
GPT2 inhibitor = blocks human glutamate pyruvate transaminase 2; Q8TD30; Recombinant GPT2, coupled pyruvate oxidase/HRP Amplex Red fluorescence; Potency, µM (top dose mostly 57.7 µM), inactives show at the top dose activity change, negative = inhibition, usual class: inhibitors; 0.25% of 100,000 active; AID 1671188; note: % is set by controls: 0 for no effect and ±100 for the full control effect; nearly all actives have a fitted effect of over 60% in size
Target sequence (Q8TD30 whole entry, looked up): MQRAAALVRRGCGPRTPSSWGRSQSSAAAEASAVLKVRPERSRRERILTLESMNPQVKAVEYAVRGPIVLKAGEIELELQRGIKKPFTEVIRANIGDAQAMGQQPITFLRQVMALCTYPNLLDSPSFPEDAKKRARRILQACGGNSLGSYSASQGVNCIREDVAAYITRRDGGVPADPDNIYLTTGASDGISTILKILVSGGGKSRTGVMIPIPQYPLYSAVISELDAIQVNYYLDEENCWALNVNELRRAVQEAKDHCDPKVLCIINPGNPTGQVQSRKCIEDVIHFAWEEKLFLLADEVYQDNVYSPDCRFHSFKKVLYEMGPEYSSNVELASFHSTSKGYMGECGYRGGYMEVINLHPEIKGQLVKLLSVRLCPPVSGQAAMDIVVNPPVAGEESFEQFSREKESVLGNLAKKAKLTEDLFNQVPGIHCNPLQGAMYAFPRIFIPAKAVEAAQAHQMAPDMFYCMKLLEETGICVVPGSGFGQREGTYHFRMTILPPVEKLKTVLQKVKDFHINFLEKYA
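GPT2 10ng/uL, a-KG 250uM, L-Ala 2mM, HEPES pH7.5 + 0.0001% Tween; 30 min RT. Then Amplex mix (PO/HRP/ThPP), 30 min RT dark, fluorescence. AOA 50uM used as positive control.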
FLuc inh = Photinus pyralis luciferase inhibition | P08659 | purified P. pyralis luciferase, luminescence, biochemical | Potency, µM (highest dose often 115 µM), hits mostly inhibitors | 2.5% of 76,000 active; note: % is set by controls: 0 for no effect and ±100 for the full control effect; nearly all actives have a fitted effect of over 65% in size
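Luminescence read by CCD imaging after purified firefly luciferase (10nM final) was added to substrate buffer holding 10uM D-luciferin and 10uM ATP, pH 7.5, pre-dosed with compound.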
Npr1 antag conf = confirmation of human Npr1 natriuretic peptide receptor antagonists. 76% of 1,400 active. HEK293 hNpr1 cGMP GloSensor luminescence, ANP-stimulated. Potency, µM (series often up to 57.6 µM), for inactives: at the top dose activity change, negative = inhibition, most hits filed as inhibitors. shares compounds with NPR1 antag; calls by dose curve; note: nearly all actives have a fitted effect of over 70% in size
Npr2 selectivity = antagonizes human Npr2, subtype selectivity check; shares compounds with NPR1 antag; HEK293 hNpr2 GloSensor cGMP luminescence, CNP-stimulated; Potency, µM (doses to about 57.6 µM), inactives show at the top dose activity change, negative = inhibition, hits mostly inhibitors; 67% of 1,400 active; calls by dose curve; note: nearly all actives have a fitted effect of over 70% in size
FLuc inh counter = FLuc enzyme inhibition, Npr1 counter-screen; purified FLuc enzyme, luminescence, Km substrate; AID 1347047; Potency, µM (top dose mostly 57.6 µM), without a hit: top-dose activity change, negative = inhibition, actives largely listed as inhibitors; shares compounds with NPR1 antag; 0.7% of 1,400 active; note: 0% is about no effect
GloSensor cGMP = reduces cGMP signal in GloSensor control cells; shares compounds with NPR1 antag; HEK293 GloSensor cGMP, SNP-stimulated, luminescence; Potency, µM (series often up to 57.6 µM), for inactives: top-dose activity change, negative = inhibition, hits mostly inhibitors; 69% of 1,400 active; calls by dose curve; note: % is set by controls: 0 for no effect and ±100 for the full control effect; nearly all actives have a fitted effect of over 70% in size
Active calls of the source: *; i = inactive; ? = inconclusive; / = not tested or not shown; [ ] = remark or other dose. Unless noted, calls come from the whole dose curve; as a rule, active = well fitted curve in the direction sought with a large enough effect; inconclusive = small, poorly fitted or top-dose-only effect, or another doubt; inactive = no such curve, though single readings can be large; an effect the other way counts as inactive or inconclusive. Potency is the fitted concentration of half-maximal effect.

SMILES	NIH3T3 tox	NPR1 antag	HEK cytotox	GPT2 inhibitor	FLuc inh	Npr1 antag conf	Npr2 selectivity	FLuc inh counter	GloSensor cGMP
CC1(COCC2CC2)COc2ccc(C(=O)Nc3cccnc3)cc2N1 (stereo unspecified)	-24%[138 µM]	?	?	?	?	-30%[86.2 µM]	-26%[86.2 µM]	-18%[86.2 µM]	-21%[86.2 µM]
COC1CCN(c2cc(-c3cccnc3)nc3c(C)noc23)CC1	?	2%[70.6 µM]	-14%[172 µM]	-14%[88.5 µM]	i	/	/	/	/
Cc1ccc2cc(CCC(=O)NCc3ccco3)c(=O)[nH]c2c1	-4%	-7%	-4%	i	i	/	/	/	/
Cc1ccc(S(=O)(=O)N2CCCC(CCC(=O)N3CCCCC3)C2)cc1 (stereo unspecified)	?	13µM*	?	i	i	?	?	1%	?
O=C(NCc1ccc2c(c1)OCO2)c1cnc2c(c1)N(C(=O)CCc1ccccc1)CCC2	?	4%	?	i	i	/	/	/	/
Cc1nc(C)c(C(=O)NCCc2ncc(C)n2C2CC2)s1	-13%	/	2%	2%	/	/	/	/	/
CN1CCN(Cc2ccc(Nc3cnc4ccc(N5CCOCC5)nn34)cc2)CC1	-31%[138 µM]	-1%[70.6 µM]	?	?	i	/	/	/	/
O=C(Nc1ccc(F)cc1)c1cc2n(n1)CC(c1ccc(Br)cc1)OC2 (stereo unspecified)	?	11µM*	?	i	i	?	?	0%	?
O=C(Nc1ccc2ncnc(N3CCCCC3)c2c1)c1ccccc1Cl	?	-16%	?	-7%	i	/	/	/	/
COc1ccccc1Nc1ccnc(N2CCCC(C(=O)N3CCC(C#N)CC3)C2)n1 (stereo unspecified)	?	/	?	i	/	/	/	/	/
O=C(CCc1ccccc1)N1CCC(Cc2nc(-c3ccc(F)cc3)no2)CC1	?	5µM*	45µM*	-9%	i	6.1µM*	7.7µM*	1%	5.4µM*
O=C(C1CC1)N1CCC(n2cc(-c3nc(-c4ccccc4)no3)nn2)CC1	?	?	?	i	i	?	?	-22%	?
O=C(Nc1ccc(Cl)cc1)c1nc2c(o1)CCN(Cc1ccncc1)CC2	?	1.3µM*	?	0%[88.5 µM]	i	3.5µM*	3.5µM*	-22%[86.2 µM]	3.5µM*
COc1ccc(OC)c(NC(=O)Cn2c(N3CCC(C)CC3)nc(C)cc2=O)c1	?	13µM*	?	3%	i	22µM*	22µM*	4%	24µM*
CCOc1cc2c(cn1)NCCN(Cc1ccccc1OC)C2	?	5%[70.6 µM]	?	-10%[88.5 µM]	i	/	/	/	/
Cc1ccc(C2Cn3nnc(-c4nc(C5CCCCC5)no4)c3CO2)c(C)c1 (stereo unspecified)	-30%	?	?	-13%	i	14µM*	14µM*	-1%	1%
Cc1ccccc1C(=O)NC[C@@H]1CC[C@H]2C[C@@H]1C2(C)C	?	-5%[70.6 µM]	?	i	i	/	/	/	/
COCCN1C[C@H]2COc3ccccc3[C@H]2N(C(=O)CC2CCCC2)CCC1=O	?	/	-10%	/	/	/	/	/	/
C[S+](=O)([O-])CCn1ncc2cc(OCC3CCN(C(=O)OC4CCCC4)CC3)ccc21	?	10µM*	?	0%	i	11µM*	11µM*	-18%	9.7µM*
CNC1CCN(c2ccc(-c3nc(CCCc4ccccc4)no3)cn2)CC1	?	-5%	?	i[11.5 µM]	?	/	/	/	/
O=C1N(Cc2cccc(F)c2F)CCCC1(O)CNCc1ccccc1 (stereo unspecified)	?	3%	-13%	i	i	/	/	/	/
Cc1noc(C)c1[S+](=O)([O-])N1CCc2nc(C(C)C)nc(-c3ccc(O)cc3)c2C1	?	-4%	?	i	i	-24%	?	1%[86.2 µM]	8%
CCOC(=O)C1(Cc2ccc(OC)cc2)CCN(C(=O)c2cccc(Cl)c2)CC1	?	-13%	?	-10%	?	/	/	/	/
COc1cc(-c2cc(C)c3c(OC)ccc(OC)c3n2)cc2c1OCCNC2	20µM*	?	?	i	i	?	?	-1%	2%
CC(C)(N)C(=O)NC1CCCN(C2Cc3ccccc3C2)C1 (stereo unspecified)	-17%	7%	-13%	-11%	i	/	/	/	/
SMILES	NIH3T3 tox	NPR1 antag	HEK cytotox	GPT2 inhibitor	FLuc inh	Npr1 antag conf	Npr2 selectivity	FLuc inh counter	GloSensor cGMP
COc1ccc(N2CC(C(=O)N3CCC(C(=O)NCC(F)(F)F)C3)NC2=O)cc1 (stereo unspecified)	-18%	16%	-4%	i	i	/	/	/	/
CCOc1ccc2c(n1)CCN(C(=O)NCC(C)C)C2	-20%	6%	-17%	3%	?	/	/	/	/
O=C(NCC(F)F)C1CCCN1c1nc2ncccc2o1 (stereo unspecified)	-2%[138 µM]	6%[70.6 µM]	-1%[172 µM]	i	i	/	/	/	/
COc1cccc(-c2cc(C3CCN(C(=O)c4ccccc4Br)CC3)[nH]n2)c1	?	18µM*	28µM*	i	i	24µM*	24µM*	0%	22µM*
COc1cccc(C(=O)N2CCN(c3cc(-c4ccc(Cl)cc4)[nH]n3)CC2)c1OC	?	11µM*	?	i	i	22µM*	22µM*	4%	17µM*
COc1ccc(C2Cn3cnc(-c4nc(-c5ccc(OC(C)C)cc5)no4)c3CO2)cc1 (stereo unspecified)	-17%	3%	-13%	-11%	?	/	/	/	/
c1cncc(Nc2cc3c(cn2)CN(CC2CCCCC2)CCN3)c1	?	6%[70.6 µM]	?	-3%[88.5 µM]	?	/	/	/	/
O=C(CC1CCCC1)N1CCCCCC1CN1CCCC1 (stereo unspecified)	?	3%	?	i	i	/	/	/	/
O=C(Nc1ccc(Cl)cc1)c1nc2c(o1)CCN(Cc1ccc3cn[nH]c3c1)CC2	?	0.56µM*	45µM*	-13%[88.5 µM]	i	3.5µM*	4µM*	-3%[86.2 µM]	4µM*
